# Measured values as given in publication PMC5540273 (PLoS ONE, 2017).
# Tested on: PDPK1
# 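Note: kd values determined as follow-up on hits from a single-replicate KINOMEscan panel screen.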
row,Structure (SMILES),Kd [nM]
1,CC(C)(C)OC(=O)NC1CCCN(c2cc(-c3ccc4c(N)n[nH]c4c3)nc(N)n2)C1 (centres unmarked) [GSK2286096],37
2,CSc1ccc(NC2=C(c3ccccc3Cl)C(=O)NC2=O)cc1 [SB-342411],> 10000
3,COc1cc2c(Nc3cccc(NC(=O)c4ccccc4)c3)ncnc2cc1OCCCN1CCOCC1 [GSK223810],> 10000
4,Nc1nc(-c2ccc3c(N)n[nH]c3c2)cc(N2CCCCC2)n1 [GSK2228768],540

# Tested on: T1, PIP5K2C
# T1 construct: gene PIP4K2C
row,Structure (SMILES),Kd [nM]
1,CCc1nc(-c2cccc(C)c2)c(-c2ccnc(NC(=O)c3ccccc3)c2)s1,4100
2,O=C(c1ccc(-c2cc(-c3c[nH]nc3-c3ccccn3)ccn2)cc1)N1CCCC1 [GW792479],21
3,CN1CCC(n2cnc(-c3ccc(F)cc3)c2-c2ccnc(NC3CCNCC3)n2)CC1 [SB-229482],220
4,CNc1nccc(-c2c(-c3ccc(F)cc3)ncn2C2CCN(C)CC2)n1 [SB-222903],39
